These results are taken from PubChem BioAssay (NCATS).

Test [1] in a line: qHTS of pediatric cancer cell lines to identify multiple opportunities for drug repurposing: Primary screen for SJ-GBM2 cells (AID 1347091). Further: potency means the concentration at half of the fitted maximal effect. The method in brief:
(§1)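 Viability measured as metabolically active cells via CellTiter-Glo luminescence following 48 hours of compound exposure, 11-point dilutions in confirmatory testing. 500-1,000 cells/well plated 5 hours before dosing; controls were DMSO and 2.3 µM bortezomib.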
A general note: Quantitative high-throughput screening tests each substance at several concentrations.

Test [2] can be described thus: qHTS of pediatric cancer cell lines to identify multiple opportunities for drug repurposing: Primary screen for SK-N-MC cells (AID 1347093). Further: potency means the concentration at half of the fitted maximal effect. In short, it runs like this: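 Metabolically active cells were quantified by ATP-dependent luminescence (CellTiter-Glo, 15 min at room temperature) following 48 h treatment. Cells had been plated at 500-1,000 per well and settled for 5 h beforehand.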

In test [3] the target is Parathyroid hormone/parathyroid hormone-related peptide receptor (Homo sapiens) (UniProt Q03431). Kind of test: qHTS for PTHR1 Agonists: Optimization Screen against the NCGC LOPAC library (AID 1347079).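 Further: GloSensor cAMP luminescence in HEK-293 GP2 cells expressing human PTHR1 with IBMX.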 In short, it runs like this: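 Signal increase flags agonism. GP2 cells, derived from HEK-293, express human PTHR1 and a GloSensor cAMP construct.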
Chain of Parathyroid hormone/parathyroid hormone-related peptide receptor (Homo sapiens) (Q03431 whole entry, looked up): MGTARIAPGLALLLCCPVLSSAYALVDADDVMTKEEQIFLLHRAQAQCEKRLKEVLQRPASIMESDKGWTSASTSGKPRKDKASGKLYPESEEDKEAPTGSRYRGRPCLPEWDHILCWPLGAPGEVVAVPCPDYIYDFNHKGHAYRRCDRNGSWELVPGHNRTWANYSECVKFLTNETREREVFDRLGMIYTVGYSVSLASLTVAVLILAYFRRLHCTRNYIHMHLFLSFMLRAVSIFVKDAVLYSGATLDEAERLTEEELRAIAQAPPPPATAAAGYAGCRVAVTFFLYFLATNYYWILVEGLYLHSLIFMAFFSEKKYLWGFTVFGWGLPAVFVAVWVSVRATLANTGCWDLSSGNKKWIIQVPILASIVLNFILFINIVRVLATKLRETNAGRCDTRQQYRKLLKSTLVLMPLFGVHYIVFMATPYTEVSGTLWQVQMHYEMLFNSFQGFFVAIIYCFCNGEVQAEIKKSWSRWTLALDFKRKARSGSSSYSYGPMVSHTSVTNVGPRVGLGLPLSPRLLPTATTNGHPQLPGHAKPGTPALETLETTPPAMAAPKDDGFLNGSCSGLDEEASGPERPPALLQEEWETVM
Test [4] is described as follows: qHTS of pediatric cancer cell lines to identify multiple opportunities for drug repurposing: Primary screen for DAOY cells (AID 1347090). Further: nearly all actives have a fitted effect of over 55% in size. Further: potency means the concentration at half of the fitted maximal effect. The method in brief: as §1
Test [5] can be described thus: qHTS of pediatric cancer cell lines to identify multiple opportunities for drug repurposing: Primary screen for A673 cells (AID 1347092). Further: nearly all actives have a fitted effect of over 45% in size. Further: potency means the concentration at half of the fitted maximal effect. In short, it runs like this:
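A673 cells (500-1,000 cells/well in growth media) were pre-incubated 5 h at 37 degrees C, then exposed to compounds for 48 h. Viability was read as CellTiter-Glo luminescence; concentration-response curves came directly from the primary screen.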

The nature of test [6]: qHTS of pediatric cancer cell lines to identify multiple opportunities for drug repurposing: Primary screen for BT-37 cells (AID 1347094). Further: potency means the concentration at half of the fitted maximal effect. In short, it runs like this:
(§2)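 ATP-based luminescence (CellTiter-Glo) quantifies viability after a 48-hour exposure. Compounds are dosed across 8 or 11 final concentrations; DMSO and 2.3 µM bortezomib serve as controls.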

Test [7] in a line: qHTS of pediatric cancer cell lines to identify multiple opportunities for drug repurposing: Primary screen for NB-EBc1 cells (AID 1347095). Further: potency means the concentration at half of the fitted maximal effect. In short, it runs like this:
as §2

In test [8] the target is Tyrosine-protein phosphatase non-receptor type substrate 1 (Homo sapiens) + Leukocyte surface antigen CD47 (Homo sapiens) (UniProt P78324+Q08722). In words: CD47-SIRPalpha protein protein interaction - Alpha assay qHTS validation (AID 1347059).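 Further: bead proximity luminescence from CD47 binding SIRPalpha after compound preincubation with SIRPalpha.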 Further: potency means the concentration at half of the fitted maximal effect. In short, it runs like this: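 SIRPalpha-biotin 25 nM + cpd, 30 min RT, dark; add CD47-His 12.5 nM, 30 min; add Ni-NTA/SAV beads 10 ug/mL, 30 min; AlphaScreen. Buffer PBS pH 7.4 + 0.05% IGEPAL CA-630. Non-biotinylated SIRPalpha as control inhibitor.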
Chain of Tyrosine-protein phosphatase non-receptor type substrate 1 (Homo sapiens) + Leukocyte surface antigen CD47 (Homo sapiens) (P78324 whole entry, looked up): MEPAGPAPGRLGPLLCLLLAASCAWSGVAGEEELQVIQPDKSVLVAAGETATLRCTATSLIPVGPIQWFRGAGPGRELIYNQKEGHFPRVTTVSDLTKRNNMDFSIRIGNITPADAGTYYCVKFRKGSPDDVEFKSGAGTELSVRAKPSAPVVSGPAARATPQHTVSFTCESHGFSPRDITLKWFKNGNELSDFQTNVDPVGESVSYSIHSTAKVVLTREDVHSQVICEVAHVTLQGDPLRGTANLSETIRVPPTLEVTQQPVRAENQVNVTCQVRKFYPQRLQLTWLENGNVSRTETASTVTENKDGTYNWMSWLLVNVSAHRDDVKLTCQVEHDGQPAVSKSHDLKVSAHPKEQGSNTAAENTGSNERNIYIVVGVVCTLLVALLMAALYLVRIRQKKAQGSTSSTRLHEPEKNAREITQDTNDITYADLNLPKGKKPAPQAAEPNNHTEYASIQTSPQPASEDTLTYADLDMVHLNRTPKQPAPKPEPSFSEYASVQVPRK
Chain of Tyrosine-protein phosphatase non-receptor type substrate 1 (Homo sapiens) + Leukocyte surface antigen CD47 (Homo sapiens) (Q08722 whole entry, looked up): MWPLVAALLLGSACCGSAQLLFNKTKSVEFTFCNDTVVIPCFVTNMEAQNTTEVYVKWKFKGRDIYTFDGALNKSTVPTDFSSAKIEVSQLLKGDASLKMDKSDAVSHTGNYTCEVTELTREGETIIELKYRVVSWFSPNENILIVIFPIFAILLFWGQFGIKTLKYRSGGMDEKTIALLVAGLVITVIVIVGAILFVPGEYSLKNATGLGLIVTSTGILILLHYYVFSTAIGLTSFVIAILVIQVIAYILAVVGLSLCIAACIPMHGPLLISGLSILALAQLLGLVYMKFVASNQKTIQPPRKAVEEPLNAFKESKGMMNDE

Test [9] in a line: qHTS of pediatric cancer cell lines to identify multiple opportunities for drug repurposing: Primary screen for TC32 cells (AID 1347089). Further: nearly all actives have a fitted effect of over 60% in size. Further: potency means the concentration at half of the fitted maximal effect. In short, it runs like this: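 Luminescent CellTiter-Glo read-out of metabolically active TC32 cells after 48 h compound exposure. Primary: MIPE 11-point, 0.78 nM–46 µM; NPC 8-point, 0.59 nM–46 µM. Confirmatory: 11-point dilutions.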

Records with an inconclusive call do not appear. Active and inactive are the calls of the source. The call rests on the fitted dose curve; in most records, active means well fitted curve in the direction sought with a large enough effect; inconclusive means small, poorly fitted or top-dose-only effect, or another doubt; inactive means no such curve, though single readings can be large; an effect the other way counts as inactive or inconclusive.

With `COc1cc2c(cc1OC)-c1cc(=Nc3c(C)cc(C)cc3C)n(C)c(=O)n1CC2`, the Potency in [1] is 16.8 µM (active); in test [2], 4.22 µM (active).

`CN(C)CC[C@@H](c1ccc(Br)cc1)c1ccccn1`: in test [3], the call was inactive. The Potency entry in test [4], in test [1], in [5], in test [2], in test [6] and in test [7] was “inactive” in each case.

In the case of `CSc1ccc(C(=O)c2[nH]c(=O)[nH]c2C)cc1`, the Potency entry in test [8], in test [9], in test [4], in [1], in [5] and in test [2] was “inactive” in each case. The Potency entry in test [6] and in test [7] was “inactive” throughout.

On to `Cc1scc2c1N(C(=O)CN1CCN(C)CC1)c1ccccc1NC2=O`, for which the Potency result in test [8], in test [9], in test [4], in test [1], in [5] and in [2] was “inactive” in each case. Further, the Potency result in [6] and in test [7] was “inactive” throughout. Moreover, the call in [3] was inactive.

`O=C1NCN(c2ccccc2)C12CCN(CCCC(c1ccc(F)cc1)c1ccc(F)cc1)CC2`: in test [3], the outcome was inactive. The Potency in test [1] is 23.7 µM (active); in test [2] it was 16.8 µM (active).

On to `CC1=C(C)C(=O)C(CCCCC#CCCCC#CCO)=C(C)C1=O`, for which, in [3], the call was inactive. Besides, the Potency result in [4], in [1], in [6] and in test [7] was “inactive” in each case.

As for `CN(C)[C@@H]1C(=O)C(C(N)=O)=C(O)[C@@]2(O)C(=O)C3=C(O)c4c(O)ccc(Cl)c4[C@@H](O)[C@H]3C[C@@H]12`, the compound was classed as inactive in test [3]. Further, the Potency result in [9], in test [4], in test [1], in test [5], in [2] and in test [6] was “inactive” throughout. Also, the Potency entry in [7] is “inactive”.

On to `C[n+]1cc2c3c(ccc2c2ccc4cc5c(cc4c21)OCO5)OCO3`, for which, in [3], the outcome was inactive. Also, the Potency in test [4] is 2.31 µM (active); in [1] it was 1.16 µM (active); in [5] it was 1.16 µM (active); in [2], 1.3 µM (active); in test [6] it was 2.13 µM (active); in [7], 1.03 µM (active).

As for `COC(=O)C1=C(C)NC(C)=C(C(=O)OCCN(C)Cc2ccccc2)C1c1cccc([N+](=O)[O-])c1` (stereo unspecified), in [3], the call was inactive. The Potency result in test [9] is “inactive”.

On to `CC(=O)Oc1cc(C(C)C)c(OCCN(C)C)cc1C`, for which the compound was classed as inactive in test [3]. In addition, the Potency entry in [4], in [1], in test [5], in [2], in test [6] and in [7] was “inactive” in each case.

For `OC(CCN1CCCCC1)(c1ccccc1)C1CCCCC1` (stereo unspecified), the outcome in test [3] was inactive. Further, the Potency entry in test [9], in [4], in [5], in test [2] and in [7] was “inactive” in each case.

Consider `Cc1ccc(Cl)c(Nc2ccccc2C(=O)O)c1Cl`, for which the Potency entry in test [8], in [9], in test [5] and in test [6] was “inactive” each time. Also, the compound was classed as inactive in test [3].

In the case of `CCC(=O)c1ccc2c(c1)N(CCCN(C)C)c1ccccc1S2`, the result in [3] was inactive. Also, the Potency result in [9], in test [4] and in [7] was “inactive” in each case.

Consider `CN(C)CC/C=C1\c2ccccc2COc2ccccc21`, for which the Potency entry in test [8], in [9], in test [4], in test [1], in test [2] and in [6] was “inactive” each time. In addition, in test [7], the Potency entry is “inactive”. For the same compound, in test [3], the compound was called inactive.

`Nc1nc(N)c2nc(-c3ccccc3)c(N)nc2n1`: in test [8], the Potency result is “inactive”. Besides, the compound was classed as inactive in test [3]. In addition, the Potency in [9] is 7.45 µM (active); in [4] it was 26.6 µM (active); in test [1], 6.68 µM (active); in [2] it was 0.531 µM (active); in test [6], 13.8 µM (active); in [7], 8.41 µM (active).

For the compound `CCN1CCc2nc(N)oc2CC1`, the Potency entry in test [8], in test [4], in test [1], in test [5], in [2] and in [6] was “inactive” in each case. Also, the Potency result in [7] was “inactive”. Moreover, in test [3], the compound was classed as inactive.

Turning to `COCCOC(=O)C1=C(C)NC(C)=C(C(=O)OC(C)C)C1c1cccc([N+](=O)[O-])c1` (stereo unspecified), the Potency entry in test [8] was “inactive”. Further, the call in test [3] was inactive.

Turning to `CC1=NS(=O)(=O)c2cc(Cl)ccc2N1`, the compound was classed as inactive in test [3]. Also, the Potency entry in test [9], in [4], in test [1], in [5], in test [2] and in [6] was “inactive” in each case. The Potency result in test [7] was “inactive”.

Turning to `CC(=O)[C@]1(O)Cc2c(O)c3c(c(O)c2[C@@H](O[C@H]2C[C@H](N)[C@H](O)[C@H](C)O2)C1)C(=O)c1ccccc1C3=O`, the Potency was 16.5 µM (active) in test [8]; 0.47 µM (active) in [9]; 2.11 µM (active) in test [4]; 0.422 µM (active) in test [5]; 0.237 µM (active) in test [2]; 0.174 µM (active) in test [6]. In addition, in [3], the compound was classed as inactive.

On to `Brc1c(NC2=NCCN2)ccc2nccnc12`, for which the Potency result in [8], in [9], in test [4], in [1], in test [5] and in test [2] was “inactive” throughout. Also, the Potency entry in test [6] and in [7] was “inactive” in each case. The compound was called inactive in test [3].

For the compound `CC(C)(C)NCC(O)c1cc(O)cc(O)c1` (stereo unspecified), the Potency result in test [9], in test [4], in test [1], in test [5], in test [2] and in [6] was “inactive” each time. Also, in [7], the Potency result was “inactive”.

Take `CCOC(=O)C1=C(C)NC(C)=C(C(=O)OC)C1c1cccc([N+](=O)[O-])c1` (stereo unspecified): the Potency entry in [8], in test [4], in test [1], in test [5], in test [6] and in test [7] was “inactive” each time. Besides, the compound was called inactive in test [3].

With `Cc1cc(C)c(/C=C2\C(=O)Nc3ccccc32)[nH]1`, the Potency result in [8], in [9], in [4], in [1], in [5] and in test [6] was “inactive” in each case. For the same compound, the Potency result in test [7] was “inactive”. Moreover, the outcome in test [3] was inactive. Further, the Potency in test [2] is 18.8 µM (active).
